Assay [1] in a line: NCI Yeast Anticancer Drug Screen. Data for the rad50 strain (AID 155).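 Also: 0% = growth of vehicle-only cultures of the same strain.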 The settings on record: S. cerevisiae rad50 strain growth inhibition, active compounds read high. Summed up: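 Genetically altered yeast (DNA repair pathway); compound treatment; growth inhibition vs vehicle ctrl.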
Assay [2] can be described thus: NCI Yeast Anticancer Drug Screen. Data for the mec2-1 strain (AID 157). The settings on record: S. cerevisiae mec2-1 strain, active compounds read high. The method in brief:
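Readout is yeast growth inhibition, normalised to vehicle-treated controls, in the mec2-1 strain exposed to compound.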

A short description of assay [3]: NCI Yeast Anticancer Drug Screen. Data for the sgs1 mgt1 strain (AID 161).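 Also: 0% = growth of cultures given vehicle only.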 Conditions: S. cerevisiae sgs1 mgt1 strain, active compounds read high. Summed up:
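This yeast growth screen uses a strain with defined DNA-repair lesions; compound-treated growth is compared with vehicle-treated growth.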

The nature of assay [4]: NCI Yeast Anticancer Drug Screen. Data for the cln2 rad14 strain (AID 165).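 Also: 0% = growth equal to vehicle treated cultures.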 Conditions: S. cerevisiae cln2 rad14 strain, active compounds read high. Summed up:
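Relative to vehicle controls, growth inhibition of compound-treated cln2 rad14 yeast was recorded.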

Assay [5] in a line: NCI Yeast Anticancer Drug Screen. Data for the bub3 strain (AID 167). The settings on record: S. cerevisiae bub3 mutant strain, active compounds read high. The method in brief:
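Yeast carrying a defined mutation is treated with each compound, and growth is compared with that of vehicle-exposed cells to give inhibition.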

Assay [6] can be described thus: NCI Yeast Anticancer Drug Screen. Data for the mlh1 rad18 strain (AID 175). The settings on record: S. cerevisiae mlh1 rad18 strain growth inhibition, active compounds read high. Summed up: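 Test agents were incubated with a yeast strain of defined genotype (DNA damage repair defect). Inhibition of growth was derived by comparison with vehicle-exposed cultures.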
[7] abbreviates: at 5.0 µM (retest, dose inferred, filed as 0.5).
Setting [8] is: at 50.0 µM (retest, dose inferred, filed as 5.0).

The results in this text go back to PubChem BioAssay (NCI).

Compounds without any hit were thinned out: in the full panel of roughly 79,000, 15% have a hit. Values without a mark were called inactive. Active and inactive are the calls of the source. Rule as the data show it: active = growth inhibition above about 70%; inactive = the rest.

On to `C(=C\N1CCCCC1)/c1nnnn1-c1ccccc1`, for which the growth inhibition in assay [1] (setting [7]) was -23%; in assay [1] (setting [8]) it was 6%; in assay [1] (at 50.0 µM) it was 34.5%; in assay [2] (setting [7]), -18%; in assay [2] (setting [8]), -21%; in assay [2] (at 50.0 µM) it was 54.1%. Moreover, the growth inhibition in assay [3] (setting [7]) is -31%; in assay [3] (setting [8]), -18%; in assay [3] (at 50.0 µM), 71.9% (active); in assay [4] (setting [7]), -17%; in assay [4] (setting [8]), -22%; in assay [4] (at 50.0 µM), 11.8%. Also, the growth inhibition is -29% in assay [5] (setting [7]); -31% in assay [5] (setting [8]); 54.6% in assay [5] (at 50.0 µM); -4% in assay [6] (setting [7]); 1% in assay [6] (setting [8]); 72.7% (active) in assay [6] (at 50.0 µM).
Turning to `CC(C)SC(=S)S(=O)(=O)c1ccc(Cl)cc1`, the growth inhibition in assay [1] (setting [7]) is 5%; in assay [1] (setting [8]), 69%; in assay [1] (at 50.0 µM), 99.4% (active); in assay [2] (setting [7]), 0%; in assay [2] (setting [8]), 64%; in assay [2] (at 50.0 µM), 99.8% (active). The growth inhibition in assay [3] (setting [7]) was 18%; in assay [3] (setting [8]), 74% (active); in assay [3] (at 50.0 µM), 99.7% (active); in assay [4] (setting [7]), -6%; in assay [4] (setting [8]), 63%; in assay [4] (at 50.0 µM), 78.2% (active). The growth inhibition in assay [5] (setting [7]) was 11%; in assay [5] (setting [8]), 83% (active); in assay [5] (at 50.0 µM) it was 99.7% (active); in assay [6] (setting [7]), 8%; in assay [6] (setting [8]), 76% (active); in assay [6] (at 50.0 µM), 99.7% (active).
Take `[Cl][Sn]([CH2][CH2][Sn]([Cl])([c]1ccccc1)[c]1ccccc1)([c]1ccccc1)[c]1ccccc1`: the growth inhibition in assay [1] (setting [7]) was 99% (active); in assay [1] (setting [8]), 98% (active); in assay [1] (at 50.0 µM), 94.5% (active); in assay [2] (setting [7]) it was 99% (active); in assay [2] (setting [8]) it was 97% (active); in assay [2] (at 50.0 µM) it was 92.2% (active). In addition, the growth inhibition was 99% (active) in assay [3] (setting [7]); 97% (active) in assay [3] (setting [8]); 95.2% (active) in assay [3] (at 50.0 µM); 97% (active) in assay [4] (setting [7]); 96% (active) in assay [4] (setting [8]); 87.5% (active) in assay [4] (at 50.0 µM). Besides, the growth inhibition was 96% (active) in assay [5] (setting [7]); 98% (active) in assay [5] (setting [8]); 90.9% (active) in assay [5] (at 50.0 µM); 99% (active) in assay [6] (setting [7]); 98% (active) in assay [6] (setting [8]); 94.2% (active) in assay [6] (at 50.0 µM).
In the case of `CCOC1(c2ccccc2)c2ccccc2S(=O)(=O)N1C` (stereo not given), the growth inhibition was -3% in assay [1] (setting [7]); 4% in assay [1] (setting [8]); 11.1% in assay [1] (at 50.0 µM); -4% in assay [2] (setting [7]); 16% in assay [2] (setting [8]); 0.95% in assay [2] (at 50.0 µM). For the same compound, the growth inhibition in assay [3] (setting [7]) is 14%; in assay [3] (setting [8]), 33%; in assay [3] (at 50.0 µM) it was 11.2%; in assay [4] (setting [7]) it was 6%; in assay [4] (setting [8]) it was 12%; in assay [4] (at 50.0 µM) it was 56.9%. The growth inhibition in assay [5] (setting [7]) is 1%; in assay [5] (setting [8]), 10%; in assay [5] (at 50.0 µM) it was 40.8%; in assay [6] (setting [7]), 18%; in assay [6] (setting [8]), 11%; in assay [6] (at 50.0 µM), 9%.
With `O=C1/C(=N/N=C(c2ccccc2)c2ccccc2)c2ccccc2-c2ccccc21`, the growth inhibition in assay [1] (setting [7]) is 7%; in assay [1] (setting [8]), 65%; in assay [1] (at 50.0 µM), 60.9%; in assay [2] (setting [7]) it was 1%; in assay [2] (setting [8]), 14%; in assay [2] (at 50.0 µM), 0.45%. For the same compound, the growth inhibition in assay [3] (setting [7]) was -1%; in assay [3] (setting [8]), 23%; in assay [3] (at 50.0 µM), -2.6%; in assay [4] (setting [7]) it was 2%; in assay [4] (setting [8]), -5%; in assay [4] (at 50.0 µM), 0.15%. Also, the growth inhibition in assay [5] (setting [7]) is 7%; in assay [5] (setting [8]), 27%; in assay [5] (at 50.0 µM), 8.5%; in assay [6] (setting [7]), 7%; in assay [6] (setting [8]), 44%; in assay [6] (at 50.0 µM), 72.3% (active).
For `O=C(/C=C/c1cccc2ccccc12)c1cccc([N+](=O)[O-])c1`, the growth inhibition in assay [1] (setting [7]) is 11%; in assay [1] (setting [8]) it was -10%; in assay [1] (at 50.0 µM), 12.3%; in assay [2] (setting [7]), -25%; in assay [2] (setting [8]), -15%; in assay [2] (at 50.0 µM) it was -4.05%. In addition, the growth inhibition in assay [3] (setting [7]) is -2%; in assay [3] (setting [8]) it was 2%; in assay [3] (at 50.0 µM), 14.3%; in assay [4] (setting [7]) it was 7%; in assay [4] (setting [8]) it was 5%; in assay [4] (at 50.0 µM) it was 0%. The growth inhibition in assay [5] (setting [7]) was -8%; in assay [5] (setting [8]), -12%; in assay [5] (at 50.0 µM), -5.2%; in assay [6] (setting [7]), -12%; in assay [6] (setting [8]), -51%; in assay [6] (at 50.0 µM) it was -5.35%.
For `O=c1c(Cl)c(Cl)oc(Cl)c1Cl`, the growth inhibition in assay [1] (setting [7]) was 42%; in assay [1] (setting [8]), 98% (active); in assay [1] (at 50.0 µM), 79.2% (active); in assay [2] (setting [7]), 30%; in assay [2] (setting [8]), 99% (active); in assay [2] (at 50.0 µM), 98.3% (active). The growth inhibition in assay [3] (setting [7]) is 45%; in assay [3] (setting [8]), 99% (active); in assay [3] (at 50.0 µM), 88% (active); in assay [4] (setting [7]), 3%; in assay [4] (setting [8]), 99% (active); in assay [4] (at 50.0 µM), 94.5% (active). Besides, the growth inhibition is 43% in assay [5] (setting [7]); 99% (active) in assay [5] (setting [8]); 98.8% (active) in assay [5] (at 50.0 µM); 54% in assay [6] (setting [7]); 98% (active) in assay [6] (setting [8]); 97.2% (active) in assay [6] (at 50.0 µM).
As to `CCCC/C=C(\CCCNCCCC)[Si](C)(C)C`, the growth inhibition was 52% in assay [1] (setting [7]); 96% (active) in assay [1] (setting [8]); 89.9% (active) in assay [1] (at 50.0 µM); 49% in assay [2] (setting [7]); 99% (active) in assay [2] (setting [8]); 92.8% (active) in assay [2] (at 50.0 µM). In addition, the growth inhibition in assay [3] (setting [7]) was 77% (active); in assay [3] (setting [8]) it was 99% (active); in assay [3] (at 50.0 µM), 93.3% (active); in assay [4] (setting [7]), 53%; in assay [4] (setting [8]), 98% (active); in assay [4] (at 50.0 µM) it was 90.8% (active). Further, the growth inhibition in assay [5] (setting [7]) is 78% (active); in assay [5] (setting [8]), 99% (active); in assay [5] (at 50.0 µM), 91% (active); in assay [6] (setting [7]), 81% (active); in assay [6] (setting [8]), 98% (active); in assay [6] (at 50.0 µM) it was 90.7% (active).
As for `O=S1Nc2ccccc2S1` (stereo not given), the growth inhibition was 0% in assay [1] (setting [7]); 18% in assay [1] (setting [8]); 58% in assay [1] (at 50.0 µM); -1% in assay [2] (setting [7]); 33% in assay [2] (setting [8]); 85.2% (active) in assay [2] (at 50.0 µM). Moreover, the growth inhibition in assay [3] (setting [7]) is 2%; in assay [3] (setting [8]) it was 42%; in assay [3] (at 50.0 µM), 99.2% (active); in assay [4] (setting [7]), -8%; in assay [4] (setting [8]), 37%; in assay [4] (at 50.0 µM), 97% (active). The growth inhibition in assay [5] (setting [7]) is -1%; in assay [5] (setting [8]) it was 77% (active); in assay [5] (at 50.0 µM) it was 98.7% (active); in assay [6] (setting [7]), -1%; in assay [6] (setting [8]), 41%; in assay [6] (at 50.0 µM) it was 96.2% (active).
With `CCOC(=O)c1c(Cl)nc2ccccc2c1N=[N+]=[N-]`, the growth inhibition in assay [1] (setting [7]) was -10%; in assay [1] (setting [8]), 77% (active); in assay [1] (at 50.0 µM) it was 79.3% (active); in assay [2] (setting [7]) it was 14%; in assay [2] (setting [8]), 95% (active); in assay [2] (at 50.0 µM), 82.5% (active). The growth inhibition in assay [3] (setting [7]) is -13%; in assay [3] (setting [8]), 93% (active); in assay [3] (at 50.0 µM) it was 88.7% (active); in assay [4] (setting [7]), 20%; in assay [4] (setting [8]), 86% (active); in assay [4] (at 50.0 µM), 58%. In addition, the growth inhibition in assay [5] (setting [7]) was -21%; in assay [5] (setting [8]), 81% (active); in assay [5] (at 50.0 µM), 86.8% (active); in assay [6] (setting [7]), 2%; in assay [6] (setting [8]) it was 95% (active); in assay [6] (at 50.0 µM), 89.5% (active).
